This note sets out measurements from PubChem BioAssay (NCATS).

The subject of experiment [1] is NIH3T3. The experiment can be described thus: Cytotoxic Profiling of Annotated Libraries Using Quantitative High-Throughput Screening (AID 1296008). Particulars: Five cell lines viability, CellTiter-Glo ATP luminescence, 48-72 h; max response: stronger effect = lower value. In outline: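 Compounds were pin-transferred onto cells and incubated 48 or 72 hr at 37 degree Celsius, 95% humidity. CellTiter-Glo was added, plates sat 10 min at room temperature, then ATP-coupled luminescence was imaged as the viability read-out.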

A further experiment relates to MCC-13. Description: qHTS assay to identify novel small-molecules to repurpose for Merkel cell carcinoma treatment (AID 1296009). The conditions noted are these: MCC and control cell lines, CellTiter-Glo viability, 72 h; series mostly up to 46 µM. The essentials:
(§1)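 qHTS format: cells treated with library compounds in DMSO across 8 (NPC) or 11 (MIPE) concentrations. Readout after 72 hr at 37 degree celsius was CellTiter-Glo luminescence.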

The next experiment concerns MCC-26. The experiment is described as above. The conditions noted are these: MCC and control cell lines, CellTiter-Glo viability, 72 h; series mostly up to 46 µM. In outline:
as §1

The next experiment concerns MKL-1. The description is as above. Particulars: MCC and control cell lines, CellTiter-Glo viability, 72 h; series mostly up to 46 µM. The essentials:
as §1

A further experiment deals with MKL-2. The description is as above. Particulars: MCC and control cell lines, CellTiter-Glo viability, 72 h; series mostly up to 46 µM. The essentials: as §1
Experiment [2] relates to NIH3T3. The description is as above. Particulars: MCC and control cell lines, CellTiter-Glo viability, 72 h; at 44.8 µM (top of the series) unless noted. In outline: as §1
A further experiment has as its system UISO. The description is as above. The conditions noted are these: MCC and control cell lines, CellTiter-Glo viability, 72 h; series mostly up to 46 µM. The essentials:
as §1

The next experiment has as its system HEK293T. The experiment is described as above. Particulars: MCC and control cell lines, CellTiter-Glo viability, 72 h; at 44.8 µM (top of the series) unless noted. The essentials:
as §1

The subject of the next experiment is HACAT. The description is as above. The conditions noted are these: MCC and control cell lines, CellTiter-Glo viability, 72 h; at 44.8 µM (top of the series) unless noted. The essentials:
as §1

Where “and” joins values, the source holds several entries; their conditions need not be identical. Equal values may be shown once. Inconclusive results are not listed. More than one record can exist for a structure, and the calls need not agree. Calls of active or inactive are those of the source. Calls come from the whole dose curve; as a rule, active = well fitted inhibition curve with a large enough effect; inconclusive = small, poorly fitted or top-dose-only effect; inactive = flat fitted curve, though single readings scatter.
% is set by controls: 0 for no effect and ±100 for the full control effect; potency is the fitted concentration of half-maximal effect.
Note: nearly all actives have a fitted effect of over 60% in size.

Turning to `CCCc1cc(=O)[nH]c(=S)[nH]1`, the outcome in the experiment with NIH3T3 [1] and in the experiment with NIH3T3 [2] was “inactive; activator” each time. For the same compound, the Potency result with MCC-13, with MCC-26, with MKL-1, in the experiment on MKL-2 and in the experiment on UISO was “inactive” in each case.
As for `CN(C)CCc1c[nH]c2ccc(Cn3cncn3)cc12`, the Potency entry with MCC-13, in the experiment on MCC-26, with MKL-1, with MKL-2 and in the experiment on UISO was “inactive” in each case.
For `CC1(C)C(=O)N(CCN2CCC(C(=O)c3ccc(F)cc3)CC2)c2ccccc21`, the max response with NIH3T3 [1] was -5.82% (inactive). Besides, in the experiment on HEK293T, the call was inactive. The Potency entry with MCC-13, in the experiment with MCC-26, in the experiment on MKL-1, with MKL-2 and with UISO was “inactive” in each case.
As for `CCCS(=O)c1ccc2nc(NC(=O)OC)[nH]c2c1` (configuration not stated), the max response with NIH3T3 [1] is -29.9% (inactive). The Potency result with MCC-13, with MCC-26 and in the experiment with MKL-1 was “inactive” in each case.
On to `COc1c(O)cc2c(c1O)[C@@H]1O[C@H](CO)[C@@H](O)[C@H](O)[C@H]1OC2=O`, for which the max response in the experiment on NIH3T3 [1] was -9.83% (inactive) and 0.115% (inactive). Moreover, the compound was called inactive in the experiment with HEK293T. For the same compound, the Potency result in the experiment on MCC-13, in the experiment with MCC-26, with MKL-1, in the experiment on MKL-2 and in the experiment on UISO was “inactive” throughout.
Take `Oc1ccc2ccccc2c1SSc1c(O)ccc2ccccc12`: the result with NIH3T3 [1] and in the experiment on NIH3T3 [2] was inactive. In addition, the outcome in the experiment on HACAT was “inactive; activator”. Besides, the Potency entry in the experiment with MCC-13 and in the experiment on MCC-26 was “inactive” each time. Moreover, the Potency with MKL-2 is 20.9 µM (active).
Regarding `Nc1nc(N)c(N=O)c(OCC2CCCCC2)n1`, the Potency in the experiment with NIH3T3 [1] is 16.6 µM (active). In addition, the Potency entry in the experiment on MCC-26 is “inactive”.
Regarding `COc1cc(Nc2c(C#N)cnc3cc(OCCCN4CCN(C)CC4)c(OC)cc23)c(Cl)cc1Cl`, the Potency with NIH3T3 [1] is 9.44 µM (active) and 1.18 µM (active) and 8.2 µM (active); with MKL-1, 8.41 µM (active) and inactive. The Potency entry with MKL-2 is “inactive”.
For the compound `O=C(NOCC1CC1)c1ccc(F)c(F)c1Nc1ccc(I)cc1Cl`, in the experiment with MCC-26, the Potency entry was “inactive”. The Potency is 18.8 µM (active) and 20.9 µM (active) with MKL-1; 15 µM (active) in the experiment with UISO.
Turning to `C[C@]12CCC(=O)C=C1CC[C@@H]1[C@H]2[C@@H](O)C[C@@]2(C)[C@H]1CC[C@]2(O)C(=O)CO`, the compound was called inactive in the experiment on NIH3T3 [1], with HEK293T and with NIH3T3 [2]. Also, the Potency result in the experiment on MCC-13, in the experiment with MCC-26, in the experiment with MKL-1, in the experiment on MKL-2 and with UISO was “inactive” each time.
Take `COC(=O)C1=C(C)NC(C)=C(C(=O)OCCCN2CCC(c3ccccc3)(c3ccccc3)CC2)C1c1cccc([N+](=O)[O-])c1` (configuration not stated): the compound was called inactive in the experiment with NIH3T3 [1], in the experiment on HACAT and in the experiment with NIH3T3 [2]. Also, in the experiment on MCC-13, the Potency entry is “inactive”. The Potency entry in the experiment with MCC-26 is “inactive and 23.7 µM (active)”; with MKL-1, “inactive and 23.7 µM (active)”; in the experiment on MKL-2 it was “inactive and 11.9 µM (active)”; in the experiment on UISO, “inactive and 18.8 µM (active)”.
Consider `CN(C)[C@@H](CCOc1cccc2ccccc12)c1ccccc1`, for which the max response with NIH3T3 [1] is -1.45% (inactive) and -13.3% (inactive). The call in the experiment on HACAT was inactive. Moreover, the Potency result in the experiment with MCC-13, in the experiment on MCC-26, in the experiment with MKL-1 and in the experiment on UISO was “inactive” each time.
Take `O=C1CCc2ccc(OCCCCN3CCN(c4cccc(Cl)c4Cl)CC3)cc2N1`: the max response in the experiment with NIH3T3 [1] is -18.1% (inactive). In addition, in the experiment with HACAT, the call was inactive. Further, the Potency entry in the experiment on MCC-13, with MCC-26, in the experiment with MKL-1 and in the experiment with UISO was “inactive” each time.
As for `CCCCc1ccc2nc(NC(=O)OC)[nH]c2c1`, the Potency was 0.0166 µM (active) in the experiment with NIH3T3 [1]; 296 nM (active) and 53.1 nM (active) in the experiment on MCC-13. Besides, in the experiment on HACAT, the result was inactive.
Turning to `Cc1cc(=O)oc2cc(O)ccc12`, the max response in the experiment on NIH3T3 [1] was -7.66% (inactive) and -0.637% (inactive). Besides, the compound was classed as inactive with HEK293T. Moreover, the Potency result with MCC-13, in the experiment with MCC-26, in the experiment on MKL-1, in the experiment with MKL-2 and in the experiment with UISO was “inactive” each time.
Turning to `N=C(N=C(N)N)N1CCOCC1`, the max response with NIH3T3 [1] is -0.0574% (inactive) and 2.52% (inactive). The compound was classed as inactive in the experiment with HACAT. The Potency entry in the experiment with MCC-13, with MCC-26, with MKL-1, with MKL-2 and with UISO was “inactive” each time.
Turning to `CN(C)c1ccc2nc3ccc(=[N+](C)C)cc-3sc2c1`, the Potency with NIH3T3 [1] was 5.26 µM (active) and 3.35 µM (active); in the experiment with MCC-13, 7.43 µM (active) and 2.66 µM (active); in the experiment on MCC-26, 21.1 µM (active); in the experiment with MKL-1 it was 2.35 µM (active) and 841 nM (active); in the experiment with MKL-2, 4.69 µM (active) and 2.66 µM (active); in the experiment with UISO, 3.32 µM (active) and 2.37 µM (active).
`CCN(CC)CCOc1ccc(Cc2ccccc2)cc1`: the max response with NIH3T3 [1] is -6.6% (inactive). Also, the call in the experiment with HACAT was inactive. For the same compound, the Potency entry with MCC-13, in the experiment on MCC-26, with MKL-1, in the experiment on MKL-2 and in the experiment with UISO was “inactive” each time.
On to `Cc1ccc(C(=O)c2cc(O)c(O)c([N+](=O)[O-])c2)cc1`, for which the max response in the experiment on NIH3T3 [1] is 1.41% (inactive). Moreover, the compound was classed as inactive in the experiment on HACAT and in the experiment with HEK293T. Also, the Potency result in the experiment on MCC-13, in the experiment on MCC-26, in the experiment with MKL-1 and in the experiment with UISO was “inactive” throughout.
Turning to `CC(C)c1ccc2c(c1)c(SC(C)(C)C)c(CC(C)(C)C(=O)O)n2Cc1ccc(Cl)cc1`, the call in the experiment on NIH3T3 [1] and in the experiment with NIH3T3 [2] was inactive. Besides, the Potency entry in the experiment on MCC-13, with MCC-26, with MKL-1, with MKL-2 and with UISO was “inactive” in each case.
With `COc1ccc(C2(C#N)CCC(C(=O)O)CC2)cc1OC1CCCC1` (configuration not stated), the max response with NIH3T3 [1] is 4.78% (inactive) and 4.09% (inactive). Besides, the call in the experiment with HACAT and in the experiment with HEK293T was inactive. Moreover, the Potency entry in the experiment with MCC-13, in the experiment on MCC-26, in the experiment on MKL-1, with MKL-2 and in the experiment on UISO was “inactive” throughout.
On to `CN(C)CCCC1(c2ccc(F)cc2)OCc2cc(C#N)ccc21` (configuration not stated), for which, in the experiment with NIH3T3 [1], the max response was -3.81% (inactive) and 4.08% (inactive). The Potency result with MCC-13, in the experiment on MCC-26, in the experiment on MKL-1, with MKL-2 and with UISO was “inactive” throughout.
Regarding `COC(=O)C1=C(C)NC(C)=C(C(=O)OC(C)C)C1c1cccc2nonc12` (configuration not stated), the max response with NIH3T3 [1] was 1.63% (inactive). Moreover, the Potency entry with MCC-13, with MCC-26, in the experiment with MKL-1, in the experiment with MKL-2 and in the experiment on UISO was “inactive” throughout.
As for `CC(C)C[C@H](NC(=O)[C@H](Cc1ccccc1)NC(=O)c1cnccn1)B(O)O`, the Potency with NIH3T3 [1] is 53.1 nM (active) and 11.6 nM (active); in the experiment with MCC-26, 0.0376 µM (active); with MKL-1, 26.6 nM (active); with MKL-2, 0.006 µM (active); with UISO it was 0.0266 µM (active).
Regarding `O=c1cc(N2CCOCC2)oc2c(-c3ccccc3)cccc12`, the Potency entry in the experiment with MCC-13, with MCC-26, in the experiment with MKL-1, in the experiment on MKL-2 and with UISO was “inactive” throughout.
In the case of `CS(=O)(=O)OCCCCOS(C)(=O)=O`, the max response in the experiment on NIH3T3 [1] was -7.8% (inactive) and -0.608% (inactive). In addition, the result in the experiment on HACAT and in the experiment with HEK293T was inactive. In addition, the Potency entry with MCC-13, in the experiment on MCC-26, with MKL-1, with MKL-2 and in the experiment on UISO was “inactive” in each case.
Take `Clc1ccc2c(N3CCN(CCCN4CCN(c5ccnc6cc(Cl)ccc56)CC4)CC3)ccnc2c1`: the max response in the experiment with NIH3T3 [1] was -5.21% (inactive). Further, the outcome in the experiment with HACAT and in the experiment with HEK293T was “inactive [at 17.4 µM]” throughout. Further, the Potency entry in the experiment on MCC-13, with MCC-26, with MKL-1, in the experiment with MKL-2 and in the experiment with UISO was “inactive” throughout.
